rTrxR1 inhibitor = blocks rat thioredoxin reductase 1; recombinant rTrxR1, NADPH fluorescence consumption, selenite substrate; Potency, µM (top dose mostly 114 µM), for the others: at the top dose activity change, negative = inhibition, usual class: inhibitors; actives 1% (n = 390,000); AID 588453; O89049; further: nearly all actives have a fitted effect of over 65% in size
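Rat TrxR1 (90 nM in the dispensed reagent) was pre-reduced with 400 uM NADPH for 5 min at room temperature, then incubated with compound for 15 min. After 400 uM selenite was added, NADPH fluorescence (Ex 340/Em 450 nm) was followed for 8 min.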
TrxR1 substrate = substrates of rat thioredoxin reductase 1; O89049; Potency, µM (top dose mostly 114 µM), without a hit: at the highest dose activity change, negative = substrate turnover; purified TrxR1 substrate turnover, NADPH consumption readout; actives 0.01% (n = 390,000); further: nearly all actives have a fitted effect of over 50% in size
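Rat TrxR1, dispensed at 90 nM, was prereduced with 400 uM NADPH (final) for 5 min at ~22 deg C, then incubated with compound 15 min before 400 uM selenite. A first-read NADPH fluorescence drop versus no-compound background flagged substrates.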
VDR inh = blocks the human vitamin D receptor; VDR-SRC2-3 peptide fluorescence polarization, 2 h; Potency, µM, without a hit: max response, negative = inhibition, actives largely listed as inhibitors; actives 0.93% (n = 400,000); AID 504847
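Inhibition of the VDR/SRC2-3 peptide interaction is quantified by fluorescence polarization. Compounds (23 nl, pintool) incubate with the reagents for 2 hours at ambient room temperature.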
KAT2A inh = blocks human GCN5L2 histone acetyltransferase; Potency, µM (titrated, usually from 58.9 µM), without a hit: top-dose activity change, negative = inhibition, usual class: inhibitors; actives 0.21% (n = 390,000); GCN5L2 HAT assay, ThioGlo1 CoA-SH fluorescence; Q92830
Target sequence (Q92830 whole entry, looked up): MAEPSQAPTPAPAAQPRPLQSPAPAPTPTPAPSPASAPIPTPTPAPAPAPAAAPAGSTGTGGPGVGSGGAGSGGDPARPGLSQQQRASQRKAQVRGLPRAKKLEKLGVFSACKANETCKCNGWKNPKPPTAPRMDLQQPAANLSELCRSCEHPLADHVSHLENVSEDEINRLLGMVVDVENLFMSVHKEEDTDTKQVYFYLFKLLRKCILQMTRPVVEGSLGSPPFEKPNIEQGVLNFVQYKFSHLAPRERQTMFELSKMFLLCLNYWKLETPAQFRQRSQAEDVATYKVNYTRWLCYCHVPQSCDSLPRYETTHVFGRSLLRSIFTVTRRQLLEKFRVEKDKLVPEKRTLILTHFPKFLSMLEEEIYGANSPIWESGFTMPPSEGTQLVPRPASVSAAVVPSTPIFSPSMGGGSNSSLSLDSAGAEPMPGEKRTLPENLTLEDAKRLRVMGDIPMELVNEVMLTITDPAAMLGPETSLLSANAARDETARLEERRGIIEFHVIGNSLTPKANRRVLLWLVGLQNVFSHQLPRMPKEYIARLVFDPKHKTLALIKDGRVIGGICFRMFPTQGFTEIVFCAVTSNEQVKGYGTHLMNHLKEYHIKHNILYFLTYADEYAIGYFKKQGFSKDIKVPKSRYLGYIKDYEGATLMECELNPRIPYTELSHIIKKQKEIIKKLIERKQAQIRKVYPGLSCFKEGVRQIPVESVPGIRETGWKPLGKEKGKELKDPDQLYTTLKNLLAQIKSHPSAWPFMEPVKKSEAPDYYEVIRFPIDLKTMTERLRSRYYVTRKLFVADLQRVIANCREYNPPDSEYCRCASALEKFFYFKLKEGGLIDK
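Compounds, pin-transferred from DMSO stocks, meet 20nM GCN5L2 for 15 min before the reaction begins with H3(1-25) peptide (75uM) and acetyl-CoA (70uM). Thiol-reactive ThioGlo1 reports CoA release over 20 min at room temperature.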
Numbers without * were called inactive; [ ] = another dose, or the depositor's remark. An excerpt weighted towards active compounds, which were near 1.8% of everything screened. The call rests on the fitted dose curve; in most records, active means well fitted curve in the direction sought with a large enough effect; inconclusive means small, poorly fitted or top-dose-only effect, or another doubt; inactive means no such curve, though single readings can be large; an effect the other way counts as inactive or inconclusive. On the % scale 0 is the no-effect control and ±100 the full control effect; potency means the concentration at half of the fitted maximal effect.

For CC(/C=C/c1ccco1)=N\NC(=O)CNc1cccc(C)c1 the results were rTrxR1 inhibitor 17%, TrxR1 substrate 0%, VDR inh -6% and KAT2A inh -9%.
For Cc1ccccc1NC(=O)Cc1nc(COC(=O)c2ccc(NC(N)=O)cc2)cs1 the results were rTrxR1 inhibitor 17%, TrxR1 substrate 4%, VDR inh 4% and KAT2A inh -4%.
Screening COC(=O)N/N=C(C)\C=C\c1ccco1 returned rTrxR1 inhibitor 40µM*, TrxR1 substrate -12%, VDR inh 14% and KAT2A inh 0%.
O=C(CCCc1ccccc1)Nc1ccc(Br)cc1F was read as rTrxR1 inhibitor 9%, TrxR1 substrate -3%[57.1 µM], VDR inh 22µM* and KAT2A inh -6%.
Screening O=C(C[N+]12CCCc3cccc(c31)CCC2)c1ccc2ccc3cccc4ccc1c2c34 returned rTrxR1 inhibitor inconclusive and TrxR1 substrate 24%.
For O=C(NCc1ccco1)c1cccc2c1C(=O)c1ccc(N3CCC(Cc4ccccc4)CC3)cc1S2(=O)=O the results were rTrxR1 inhibitor -10%[57.1 µM], TrxR1 substrate 1%[57.1 µM], VDR inh -8% and KAT2A inh -12%.
C=C1CC(COc2cc(=O)oc3ccccc23)(c2ccccc2)OC1=O (configuration not stated) was read as rTrxR1 inhibitor 32µM*, TrxR1 substrate -7% and VDR inh inconclusive.
Nc1cc(-c2ccncc2)c[nH]c1=O was read as rTrxR1 inhibitor inconclusive, TrxR1 substrate inconclusive, VDR inh 20µM* and KAT2A inh 5%.
For COc1ccc(C2CC(=O)Oc3c(C(CCN4CCCC(C)C4)c4cc(OC)c(OC)c(OC)c4)c(OC)cc(OC)c32)cc1 (configuration not stated) the results were rTrxR1 inhibitor 1%, TrxR1 substrate -2% and VDR inh -8%.
Screening COc1ccc(C(NC(=O)/C=C/c2ccco2)c2ccc(OC)c(OC)c2)cc1 (configuration not stated) returned rTrxR1 inhibitor 50µM*, TrxR1 substrate -8%, VDR inh -12% and KAT2A inh 4%.
`CC1(C)CC1C(=O)N/C(=C/CCCCSCC(N)C(=O)O)C(=O)O` (configuration not stated) gave VDR inh -16% and KAT2A inh 5%.
For O=C(CSc1nc(-c2ccccc2)[nH]c1-c1ccccc1)Nc1ccc2c(c1)OCCO2 the results were rTrxR1 inhibitor 2%, TrxR1 substrate 3%, VDR inh 16% and KAT2A inh -9%.
For CC(C)c1ccc(N2C(=O)C(Cl)=C(N3CCOCC3)C2=O)cc1 the results were rTrxR1 inhibitor -1%[57.1 µM], TrxR1 substrate -1%[57.1 µM], VDR inh -16% and KAT2A inh -5%.
For Cc1cccc(C(=O)N(Cc2ccco2)Cc2ccccc2F)c1 the results were rTrxR1 inhibitor -12%, TrxR1 substrate -13%, VDR inh -3% and KAT2A inh -9%.
`CC(OC(=O)c1ccccc1OCCOc1ccccc1)C(=O)Nc1ccc(Br)cc1` (configuration not stated) gave rTrxR1 inhibitor 31% and TrxR1 substrate 3%.
Screening O=C1CC(=O)N(Cc2ccco2)C(=S)N1 returned rTrxR1 inhibitor inconclusive, TrxR1 substrate -5%, VDR inh inconclusive and KAT2A inh 18µM*.
`COc1ccc(N2CSC3=C(C#N)C(c4ccc(OC)c(OC)c4)CC(=O)N3C2)c(OC)c1` (configuration not stated) gave rTrxR1 inhibitor inconclusive, TrxR1 substrate -3%[57.1 µM], VDR inh 32µM* and KAT2A inh -25%.
Screening Nc1cc(N)cc(N)c1 returned rTrxR1 inhibitor 40µM* and TrxR1 substrate 25µM*.
`CCN(CC)C(=O)N1CCN(/[N+]([O-])=N/Oc2ccc([N+](=O)[O-])cc2[N+](=O)[O-])CC1` gave rTrxR1 inhibitor 22µM* and TrxR1 substrate -8%.
`COc1ccc(N2CSC3=C(C#N)C(c4cccs4)CC(=O)N3C2)cc1` (configuration not stated) gave rTrxR1 inhibitor 10%, TrxR1 substrate -1%, VDR inh -9% and KAT2A inh 13µM*.
Screening NC(CSS(=O)(=O)O)=NCCC12CC3CC(CC(O)(C3)C1)C2 returned rTrxR1 inhibitor 133%, TrxR1 substrate -8%, VDR inh 40µM* and KAT2A inh -1%.
O=C(Nc1ccccc1)NN(C(=O)CCl)c1ccccc1 was read as rTrxR1 inhibitor 7.9µM*, TrxR1 substrate 6%, VDR inh -8% and KAT2A inh -1%.
Screening CN1c2cccc3cccc(c23)N(C)C1(C)C returned rTrxR1 inhibitor -32%, TrxR1 substrate 238%, VDR inh -10% and KAT2A inh -22%.
For O=C(CCl)N1c2ccccc2Oc2ccc3ccccc3c21 the results were rTrxR1 inhibitor 2.5µM*, TrxR1 substrate 8% and VDR inh 20µM*.
Screening CCOc1ccccc1NC(=S)Nn1cnnc1 returned rTrxR1 inhibitor -11%, TrxR1 substrate -3%, VDR inh 40µM* and KAT2A inh inconclusive.
`CC(=O)Nc1cccc(C(=O)/C=C/c2ccc[nH]2)c1` gave rTrxR1 inhibitor 71µM*, TrxR1 substrate -3%, VDR inh 2% and KAT2A inh 3%.
Screening Cc1ccc(-c2onc3ccc(C(=O)O)cc23)cc1 returned rTrxR1 inhibitor -4%, TrxR1 substrate -8%, VDR inh -7% and KAT2A inh 18%.
For CC(C(=O)Nc1ccc(O)cc1C(=O)O)N1C(=O)/C(=C\c2cccs2)SC1=S (configuration not stated) the results were rTrxR1 inhibitor -22%, TrxR1 substrate -11%, VDR inh 45µM* and KAT2A inh -37%.
`O=c1[nH]sc2ccccc12` gave rTrxR1 inhibitor 91%[57.1 µM], TrxR1 substrate -16%, VDR inh inconclusive and KAT2A inh 8.9µM*.
Screening COc1ccc(/C=C/C(=O)c2ccc3c(c2)OCO3)cc1OC returned rTrxR1 inhibitor inconclusive, TrxR1 substrate -6%, VDR inh -14% and KAT2A inh -8%.
Screening Cc1ccc2[nH]c(=O)c(CN(CCCO)Cc3nnnn3Cc3ccccc3)cc2c1 returned rTrxR1 inhibitor 20µM*, TrxR1 substrate 5% and VDR inh inconclusive.
`CCN1C(=O)[C@H]2[C@@H](c3ccc(-c4ccc(F)cc4)c(OC)c3)N[C@@](C)(C(=O)OC)[C@H]2C1=O` gave rTrxR1 inhibitor 79µM*, TrxR1 substrate 1%, VDR inh inconclusive and KAT2A inh -25%.
For CC(=O)NC(c1ccc(C)cc1)c1cc(Cl)c2cccnc2c1O (configuration not stated) the results were rTrxR1 inhibitor 28%, TrxR1 substrate 2%, VDR inh 19% and KAT2A inh 2%.

Bioassay records (PubChem BioAssay)
